# Assay results from article PMC7862700, “An all-to-all approach to the identification of sequence-specific readers for epigenetic DNA modifications on cytosine”.
# Key:
# Assay in all cases: DAPPL (digital affinity profiling via proximity ligation, sequencing); 10 mM Tris-HCl pH 7.5, 50 mM NaCl, 1 mM DTT, 4% glycerol, room temperature, 30 min; GST-TFs on glutathione beads, 16-mer random dsDNA library, 0.1% formaldehyde crosslink after washing; high values mean tight binding
# FLI1 = target: T1, FLI1 (Homo sapiens, UniProt Q01543 1-452); settings: protein: recombinant; tags: N-terminal GST; dsDNA, one strand shown
# T1 sequence: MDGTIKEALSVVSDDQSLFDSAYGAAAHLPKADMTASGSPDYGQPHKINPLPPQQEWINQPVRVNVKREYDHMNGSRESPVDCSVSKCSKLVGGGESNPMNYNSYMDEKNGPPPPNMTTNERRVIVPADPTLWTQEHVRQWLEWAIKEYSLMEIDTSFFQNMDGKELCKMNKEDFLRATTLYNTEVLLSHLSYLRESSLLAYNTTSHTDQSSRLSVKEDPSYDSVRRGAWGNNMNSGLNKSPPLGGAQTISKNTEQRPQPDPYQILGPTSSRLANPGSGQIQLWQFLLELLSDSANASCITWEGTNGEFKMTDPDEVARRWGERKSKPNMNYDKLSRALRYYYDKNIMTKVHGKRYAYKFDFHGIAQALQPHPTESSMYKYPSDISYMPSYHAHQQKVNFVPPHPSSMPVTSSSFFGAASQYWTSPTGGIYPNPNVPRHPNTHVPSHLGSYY
# How it was run: (§1)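 GST fusions of human transcription factors were expressed in yeast and captured with glutathione beads. Once given DNA barcodes and pooled alongside a tag-only sample, they were incubated for 30 min at room temperature with 200 nmole of a random double-stranded 16-mer DNA library in Tris/NaCl/DTT/glycerol buffer, then washed, crosslinked (0.1% formaldehyde), proximity-ligated, PCR-amplified and sequenced on an Illumina NextSeq500. The binding signal of each hexamer is its read frequency for a factor divided by its frequency for the tag-only sample.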
# ELK1 = target: T2, ELK1 (Homo sapiens, UniProt P19419 1-428); settings: protein: recombinant; tags: N-terminal GST; dsDNA, one strand shown
# T2 sequence: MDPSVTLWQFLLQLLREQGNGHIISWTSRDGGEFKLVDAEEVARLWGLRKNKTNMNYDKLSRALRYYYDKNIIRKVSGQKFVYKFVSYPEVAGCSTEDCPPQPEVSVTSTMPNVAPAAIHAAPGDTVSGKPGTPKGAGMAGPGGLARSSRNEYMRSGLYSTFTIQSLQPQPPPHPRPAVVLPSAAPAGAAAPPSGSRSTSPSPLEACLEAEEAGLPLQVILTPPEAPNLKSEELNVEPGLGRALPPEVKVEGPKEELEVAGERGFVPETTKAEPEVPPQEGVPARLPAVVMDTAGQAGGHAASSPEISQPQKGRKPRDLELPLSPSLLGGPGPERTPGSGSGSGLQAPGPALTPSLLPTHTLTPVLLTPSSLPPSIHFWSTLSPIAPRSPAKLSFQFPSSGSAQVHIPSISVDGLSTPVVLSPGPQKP
# How it was run: as §1
# GABPA = target: T3, GABPA (Homo sapiens, UniProt Q06546 1-454); settings: protein: recombinant; tags: N-terminal GST; dsDNA, one strand shown
# T3 sequence: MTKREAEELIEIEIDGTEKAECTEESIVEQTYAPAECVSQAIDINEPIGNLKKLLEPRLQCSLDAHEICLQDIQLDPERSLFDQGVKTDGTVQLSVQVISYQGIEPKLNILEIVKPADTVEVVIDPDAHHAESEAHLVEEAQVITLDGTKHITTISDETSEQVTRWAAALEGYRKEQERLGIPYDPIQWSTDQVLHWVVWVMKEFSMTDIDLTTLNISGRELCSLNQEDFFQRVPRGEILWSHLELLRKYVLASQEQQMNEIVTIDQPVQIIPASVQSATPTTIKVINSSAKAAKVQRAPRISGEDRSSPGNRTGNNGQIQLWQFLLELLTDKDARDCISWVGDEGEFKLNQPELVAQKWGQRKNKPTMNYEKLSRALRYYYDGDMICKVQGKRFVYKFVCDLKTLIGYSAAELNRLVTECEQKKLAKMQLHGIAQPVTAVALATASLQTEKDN
# How it was run: as §1
# ERG = target: T4, ERG (Homo sapiens, UniProt P11308 1-479); settings: protein: recombinant; tags: N-terminal GST; dsDNA, one strand shown
# T4 sequence: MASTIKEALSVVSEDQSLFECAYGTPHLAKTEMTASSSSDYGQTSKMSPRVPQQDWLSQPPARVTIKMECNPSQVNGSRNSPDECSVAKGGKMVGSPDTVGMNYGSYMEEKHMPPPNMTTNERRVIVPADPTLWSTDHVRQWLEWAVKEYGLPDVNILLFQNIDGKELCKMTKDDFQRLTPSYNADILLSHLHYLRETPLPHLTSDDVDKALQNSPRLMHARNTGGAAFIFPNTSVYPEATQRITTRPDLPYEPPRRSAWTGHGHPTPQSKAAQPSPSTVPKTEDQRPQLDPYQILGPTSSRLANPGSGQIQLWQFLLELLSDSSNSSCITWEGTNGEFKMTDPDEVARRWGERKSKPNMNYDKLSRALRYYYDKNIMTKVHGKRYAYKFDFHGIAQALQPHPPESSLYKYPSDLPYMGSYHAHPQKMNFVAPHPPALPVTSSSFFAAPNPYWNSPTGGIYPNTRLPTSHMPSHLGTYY
# How it was run: as §1
# ELF1 = ELF1 (Homo sapiens, UniProt P32519 1-619); settings: protein: recombinant; tags: N-terminal GST; dsDNA, one strand shown
# ELF1, sequence (P32519 whole entry): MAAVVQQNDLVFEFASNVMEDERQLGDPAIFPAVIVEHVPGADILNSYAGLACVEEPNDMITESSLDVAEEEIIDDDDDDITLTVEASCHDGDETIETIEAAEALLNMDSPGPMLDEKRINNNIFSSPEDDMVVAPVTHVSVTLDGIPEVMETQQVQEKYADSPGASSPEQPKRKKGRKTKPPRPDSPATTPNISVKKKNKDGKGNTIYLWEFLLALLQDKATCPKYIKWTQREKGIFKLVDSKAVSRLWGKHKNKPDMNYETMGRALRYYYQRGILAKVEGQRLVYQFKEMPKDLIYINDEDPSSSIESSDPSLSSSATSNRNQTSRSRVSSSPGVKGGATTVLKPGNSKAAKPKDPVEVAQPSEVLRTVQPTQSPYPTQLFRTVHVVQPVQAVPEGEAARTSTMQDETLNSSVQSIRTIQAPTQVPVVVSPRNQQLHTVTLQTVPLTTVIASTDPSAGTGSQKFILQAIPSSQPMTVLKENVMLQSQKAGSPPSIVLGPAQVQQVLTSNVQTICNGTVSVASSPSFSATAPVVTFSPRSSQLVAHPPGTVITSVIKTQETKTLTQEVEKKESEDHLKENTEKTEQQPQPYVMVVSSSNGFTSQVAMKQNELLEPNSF
# How it was run: as §1
# EHF = target: T5, EHF (Homo sapiens, UniProt Q9NZC4 1-300); settings: protein: recombinant; tags: N-terminal GST; dsDNA, one strand shown
# T5 sequence: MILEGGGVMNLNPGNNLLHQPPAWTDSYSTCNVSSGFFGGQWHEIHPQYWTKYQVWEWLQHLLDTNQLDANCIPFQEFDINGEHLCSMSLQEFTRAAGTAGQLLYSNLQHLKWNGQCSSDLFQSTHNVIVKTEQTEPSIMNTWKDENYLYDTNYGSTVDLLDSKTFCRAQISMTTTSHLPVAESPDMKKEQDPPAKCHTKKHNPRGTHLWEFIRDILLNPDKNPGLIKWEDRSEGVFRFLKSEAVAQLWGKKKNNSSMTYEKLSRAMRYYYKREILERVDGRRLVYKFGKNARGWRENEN
# How it was run: as §1
# SPI1 = SPI1 (Homo sapiens, UniProt P17947 1-270); settings: protein: recombinant; tags: N-terminal GST; dsDNA, one strand shown
# How it was run: as §1
# SPIB = SPIB (Homo sapiens, UniProt Q01892 1-262); settings: protein: recombinant; tags: N-terminal GST; dsDNA, one strand shown
# SPIB, sequence (Q01892 whole entry): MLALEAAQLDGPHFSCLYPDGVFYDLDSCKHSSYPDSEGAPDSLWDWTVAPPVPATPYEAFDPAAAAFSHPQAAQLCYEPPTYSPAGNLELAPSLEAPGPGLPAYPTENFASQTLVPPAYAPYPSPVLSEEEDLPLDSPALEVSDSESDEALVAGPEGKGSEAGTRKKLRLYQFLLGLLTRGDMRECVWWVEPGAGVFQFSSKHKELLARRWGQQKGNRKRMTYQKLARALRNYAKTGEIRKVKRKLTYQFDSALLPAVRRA
# How it was run: as §1
# ELK3 = target: T6, ELK3 (Homo sapiens, UniProt P41970 1-407); settings: protein: recombinant; tags: N-terminal GST; dsDNA, one strand shown
# T6 sequence: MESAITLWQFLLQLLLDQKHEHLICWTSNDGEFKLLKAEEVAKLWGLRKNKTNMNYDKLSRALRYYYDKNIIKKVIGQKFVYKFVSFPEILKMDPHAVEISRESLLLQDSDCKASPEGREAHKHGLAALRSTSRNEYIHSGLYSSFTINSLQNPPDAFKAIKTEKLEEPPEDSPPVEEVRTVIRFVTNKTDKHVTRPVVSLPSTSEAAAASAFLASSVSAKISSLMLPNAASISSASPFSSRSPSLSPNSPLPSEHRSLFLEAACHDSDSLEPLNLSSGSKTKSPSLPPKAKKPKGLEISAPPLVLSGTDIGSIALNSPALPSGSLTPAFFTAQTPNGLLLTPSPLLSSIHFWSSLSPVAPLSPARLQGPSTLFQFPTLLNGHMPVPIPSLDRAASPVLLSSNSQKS
# How it was run: as §1
# FEV = target: T7, FEV (Homo sapiens, UniProt Q99581 1-238); settings: protein: recombinant; tags: N-terminal GST; dsDNA, one strand shown
# T7 sequence: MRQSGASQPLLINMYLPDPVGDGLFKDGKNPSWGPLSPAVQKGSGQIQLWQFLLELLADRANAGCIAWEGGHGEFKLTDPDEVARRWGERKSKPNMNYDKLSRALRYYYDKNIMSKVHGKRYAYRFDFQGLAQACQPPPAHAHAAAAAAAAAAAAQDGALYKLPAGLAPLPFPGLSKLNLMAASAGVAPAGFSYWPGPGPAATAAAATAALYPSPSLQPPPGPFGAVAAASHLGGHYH
# How it was run: as §1
# ETV5 = ETV5 (Homo sapiens, UniProt P41161 1-510); settings: protein: recombinant; tags: N-terminal GST; dsDNA, one strand shown
# ETV5, sequence (P41161 whole entry): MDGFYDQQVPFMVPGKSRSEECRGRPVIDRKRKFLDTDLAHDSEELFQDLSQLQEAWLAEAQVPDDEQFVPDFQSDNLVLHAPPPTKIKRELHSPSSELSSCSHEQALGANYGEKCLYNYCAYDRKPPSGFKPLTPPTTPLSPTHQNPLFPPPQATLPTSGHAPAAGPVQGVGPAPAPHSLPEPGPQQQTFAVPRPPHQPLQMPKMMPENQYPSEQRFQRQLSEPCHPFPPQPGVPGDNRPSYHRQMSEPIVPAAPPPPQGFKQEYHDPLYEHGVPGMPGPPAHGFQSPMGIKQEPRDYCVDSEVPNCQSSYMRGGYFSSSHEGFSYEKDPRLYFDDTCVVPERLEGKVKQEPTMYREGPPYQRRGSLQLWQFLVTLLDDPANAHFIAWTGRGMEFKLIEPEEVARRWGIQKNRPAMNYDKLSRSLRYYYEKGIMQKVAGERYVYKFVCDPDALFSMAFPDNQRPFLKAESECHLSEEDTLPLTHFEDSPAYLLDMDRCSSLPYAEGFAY
# How it was run: as §1
# HSF1 = HSF1 (Homo sapiens, UniProt Q00613 1-529); settings: protein: recombinant; tags: N-terminal GST; chain copies: 3; dsDNA, one strand shown
# HSF1, sequence (Q00613 whole entry): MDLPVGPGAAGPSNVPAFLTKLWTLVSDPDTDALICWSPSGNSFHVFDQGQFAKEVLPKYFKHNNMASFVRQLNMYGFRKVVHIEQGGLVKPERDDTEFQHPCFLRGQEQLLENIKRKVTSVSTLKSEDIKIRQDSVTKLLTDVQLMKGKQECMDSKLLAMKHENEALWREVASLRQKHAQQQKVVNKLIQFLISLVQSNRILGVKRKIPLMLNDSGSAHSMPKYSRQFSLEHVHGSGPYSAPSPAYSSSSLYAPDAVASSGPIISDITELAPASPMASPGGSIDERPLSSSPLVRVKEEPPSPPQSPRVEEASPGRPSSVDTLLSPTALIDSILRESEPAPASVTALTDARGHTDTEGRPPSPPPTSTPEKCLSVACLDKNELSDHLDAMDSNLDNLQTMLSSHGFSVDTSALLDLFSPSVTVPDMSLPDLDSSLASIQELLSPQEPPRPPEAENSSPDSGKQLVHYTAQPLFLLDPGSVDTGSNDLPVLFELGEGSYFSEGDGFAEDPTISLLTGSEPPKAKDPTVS
# How it was run: as §1
# SPIC = target: T8, SPIC (Homo sapiens, UniProt Q8N5J4 1-248); settings: protein: recombinant; tags: N-terminal GST; dsDNA, one strand shown
# T8 sequence: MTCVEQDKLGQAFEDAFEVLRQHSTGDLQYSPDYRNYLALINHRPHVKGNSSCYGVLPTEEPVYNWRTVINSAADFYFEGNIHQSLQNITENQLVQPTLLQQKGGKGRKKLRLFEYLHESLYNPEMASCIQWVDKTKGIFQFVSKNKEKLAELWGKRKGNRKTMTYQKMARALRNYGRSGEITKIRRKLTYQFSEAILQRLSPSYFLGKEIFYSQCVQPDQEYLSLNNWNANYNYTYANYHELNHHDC
# How it was run: as §1
# ELF4 = ELF4 (Homo sapiens, UniProt Q99607 1-663); settings: protein: recombinant; tags: N-terminal GST; dsDNA, one strand shown
# ELF4, sequence (Q99607 whole entry): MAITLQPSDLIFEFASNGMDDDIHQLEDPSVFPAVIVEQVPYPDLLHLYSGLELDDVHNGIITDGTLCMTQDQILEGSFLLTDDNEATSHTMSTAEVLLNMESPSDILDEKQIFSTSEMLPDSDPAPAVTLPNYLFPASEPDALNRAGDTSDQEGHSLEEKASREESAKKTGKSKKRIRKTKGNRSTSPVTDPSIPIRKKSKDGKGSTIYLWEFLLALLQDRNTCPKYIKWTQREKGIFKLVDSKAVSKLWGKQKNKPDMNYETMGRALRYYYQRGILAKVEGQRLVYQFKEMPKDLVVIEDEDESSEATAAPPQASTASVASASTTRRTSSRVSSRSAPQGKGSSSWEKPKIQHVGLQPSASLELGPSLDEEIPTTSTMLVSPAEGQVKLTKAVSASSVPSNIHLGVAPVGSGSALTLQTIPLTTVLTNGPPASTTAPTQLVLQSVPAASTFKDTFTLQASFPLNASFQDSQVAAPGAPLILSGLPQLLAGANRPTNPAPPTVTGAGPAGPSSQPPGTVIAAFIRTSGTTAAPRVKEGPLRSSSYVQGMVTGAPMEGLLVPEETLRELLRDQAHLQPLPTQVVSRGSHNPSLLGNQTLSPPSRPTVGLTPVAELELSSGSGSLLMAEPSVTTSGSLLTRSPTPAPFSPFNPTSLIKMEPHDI
# How it was run: as §1
# ELK4 = target: T9, ELK4 (Homo sapiens, UniProt P28324-2 1-405); settings: protein: recombinant; tags: N-terminal GST; dsDNA, one strand shown
# T9 sequence: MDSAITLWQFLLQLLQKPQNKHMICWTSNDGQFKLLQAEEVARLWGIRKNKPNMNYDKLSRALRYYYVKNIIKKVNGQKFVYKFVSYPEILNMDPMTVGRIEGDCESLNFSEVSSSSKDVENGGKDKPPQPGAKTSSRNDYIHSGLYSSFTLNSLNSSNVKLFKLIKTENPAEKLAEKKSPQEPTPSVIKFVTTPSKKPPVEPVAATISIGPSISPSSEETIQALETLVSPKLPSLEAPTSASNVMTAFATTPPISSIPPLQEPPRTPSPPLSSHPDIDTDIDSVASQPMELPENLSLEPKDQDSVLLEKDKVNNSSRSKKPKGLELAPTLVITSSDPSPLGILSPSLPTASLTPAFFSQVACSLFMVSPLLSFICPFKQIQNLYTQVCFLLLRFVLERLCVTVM
# How it was run: as §1
# ETV2 = target: T10, ETV2 (Homo sapiens, UniProt O00321 1-342); settings: protein: recombinant; tags: N-terminal GST; dsDNA, one strand shown
# T10 sequence: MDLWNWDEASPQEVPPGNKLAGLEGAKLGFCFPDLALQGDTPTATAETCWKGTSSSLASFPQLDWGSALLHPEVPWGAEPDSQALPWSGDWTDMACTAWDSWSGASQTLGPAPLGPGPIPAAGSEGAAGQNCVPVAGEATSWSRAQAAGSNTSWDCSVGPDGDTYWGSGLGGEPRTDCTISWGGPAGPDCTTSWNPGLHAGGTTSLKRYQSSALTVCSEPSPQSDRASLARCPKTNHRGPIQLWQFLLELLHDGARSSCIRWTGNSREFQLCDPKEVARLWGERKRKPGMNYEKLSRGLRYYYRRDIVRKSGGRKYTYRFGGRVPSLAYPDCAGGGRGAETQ
# How it was run: as §1
# ELF3 = target: T11, ELF3 (Homo sapiens, UniProt P78545 1-371); settings: protein: recombinant; tags: N-terminal GST; dsDNA, one strand shown
# T11 sequence: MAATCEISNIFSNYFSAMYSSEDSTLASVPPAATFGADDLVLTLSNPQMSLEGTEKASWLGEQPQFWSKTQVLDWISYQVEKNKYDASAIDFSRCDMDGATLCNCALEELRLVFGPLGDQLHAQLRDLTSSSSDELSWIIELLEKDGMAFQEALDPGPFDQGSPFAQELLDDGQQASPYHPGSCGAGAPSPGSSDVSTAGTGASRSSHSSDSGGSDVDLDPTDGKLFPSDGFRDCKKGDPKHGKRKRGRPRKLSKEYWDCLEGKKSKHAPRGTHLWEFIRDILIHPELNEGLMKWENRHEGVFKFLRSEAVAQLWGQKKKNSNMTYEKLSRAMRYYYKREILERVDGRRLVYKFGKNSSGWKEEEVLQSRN
# How it was run: as §1
# CRX = CRX (Homo sapiens, UniProt O43186 1-299); settings: protein: recombinant; tags: N-terminal GST; dsDNA, one strand shown
# CRX, sequence (O43186 whole entry): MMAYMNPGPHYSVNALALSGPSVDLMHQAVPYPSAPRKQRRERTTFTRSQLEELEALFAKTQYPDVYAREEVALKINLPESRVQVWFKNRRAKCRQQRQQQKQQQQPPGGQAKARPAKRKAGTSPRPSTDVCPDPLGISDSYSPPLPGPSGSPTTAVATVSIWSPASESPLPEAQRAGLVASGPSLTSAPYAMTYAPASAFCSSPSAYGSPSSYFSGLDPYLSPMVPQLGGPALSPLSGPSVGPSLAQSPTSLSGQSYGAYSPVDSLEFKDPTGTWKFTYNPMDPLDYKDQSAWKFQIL
# How it was run: as §1
# ETV1 = ETV1 (Homo sapiens, UniProt P50549 1-477); settings: protein: recombinant; tags: N-terminal GST; dsDNA, one strand shown
# ETV1, sequence (P50549 whole entry): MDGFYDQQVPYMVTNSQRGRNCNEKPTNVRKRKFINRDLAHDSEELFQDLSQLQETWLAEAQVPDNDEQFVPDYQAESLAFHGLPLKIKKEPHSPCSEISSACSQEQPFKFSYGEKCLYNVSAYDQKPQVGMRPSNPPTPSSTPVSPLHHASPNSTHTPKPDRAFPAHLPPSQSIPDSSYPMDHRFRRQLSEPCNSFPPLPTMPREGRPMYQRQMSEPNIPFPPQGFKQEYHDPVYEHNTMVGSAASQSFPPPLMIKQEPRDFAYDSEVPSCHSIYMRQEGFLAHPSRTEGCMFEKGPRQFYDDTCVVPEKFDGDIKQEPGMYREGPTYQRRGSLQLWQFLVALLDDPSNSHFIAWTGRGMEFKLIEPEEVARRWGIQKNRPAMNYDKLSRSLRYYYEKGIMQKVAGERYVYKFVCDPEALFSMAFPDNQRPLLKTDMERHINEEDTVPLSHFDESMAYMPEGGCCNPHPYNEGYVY
# How it was run: as §1
sequence,measurement,setting,value
GCCTAC,binding signal,FLI1,"1.18 fold enrichment (6-mer frequency, TF over GST control)"
same,binding signal,ELK1,"1.17 fold enrichment (6-mer frequency, TF over GST control)"
same,binding signal,GABPA,"1.28 fold enrichment (6-mer frequency, TF over GST control)"
same,binding signal,ERG,"1.25 fold enrichment (6-mer frequency, TF over GST control)"
same,binding signal,ELF1,"1.21 fold enrichment (6-mer frequency, TF over GST control)"
same,binding signal,EHF,"1.25 fold enrichment (6-mer frequency, TF over GST control)"
same,binding signal,SPI1,"1.18 fold enrichment (6-mer frequency, TF over GST control)"
same,binding signal,SPIB,"1.21 fold enrichment (6-mer frequency, TF over GST control)"
same,binding signal,ELK3,"1.1 fold enrichment (6-mer frequency, TF over GST control)"
same,binding signal,FEV,"1.2 fold enrichment (6-mer frequency, TF over GST control)"
same,binding signal,ETV5,"1.16 fold enrichment (6-mer frequency, TF over GST control)"
same,binding signal,HSF1,"1.01 fold enrichment (6-mer frequency, TF over GST control)"
same,binding signal,SPIC,"1.37 fold enrichment (6-mer frequency, TF over GST control)"
same,binding signal,ELF4,"1.26 fold enrichment (6-mer frequency, TF over GST control)"
same,binding signal,ELK4,"1.38 fold enrichment (6-mer frequency, TF over GST control)"
same,binding signal,ETV2,"1.16 fold enrichment (6-mer frequency, TF over GST control)"
same,binding signal,ELF3,"1.1 fold enrichment (6-mer frequency, TF over GST control)"
same,binding signal,CRX,"1.12 fold enrichment (6-mer frequency, TF over GST control)"
same,binding signal,ETV1,"1.2 fold enrichment (6-mer frequency, TF over GST control)"
